Assay results: PubChem BioAssay (EPA / NIEHS)
Results filed as inconclusive are left out. Activity calls are given as the source filed them. The calls were made as follows, unless noted: active = hit-call score of the fitted dose curve at least 0.9, where 1 is the maximum; inconclusive = response in the unintended direction; inactive = score below 0.9.

Read-out: X-box binding protein 1 (XBP1), XBP1 (gene 7494)
Experiment: LTEA_HepaRG_XBP1: Life Technologies and Expression Analysis (LTEA) Assay for X-box binding protein 1 (XBP1) using HepaRG (AID 2283540; active = hit-call score of the fitted dose curve at least 0.9, where 1 is the maximum; inactive = score below 0.9)
Details: mRNA level, 48 h; actives raise or lower the signal
In short: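 Human HepaRG monolayers receive test chemical for 48 h across an eight-point half-log series starting at 100 uM. XBP1 mRNA gain or loss is scored against DMSO by qRT-PCR.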

Question: With Cc1nn(C)c(Oc2ccccc2)c1C=NOCc1ccc(C(=O)OC(C)(C)C)cc1 as the compound, how does the outcome read?
Answer: inactive

Question: With OB(O)O as the compound, how does the outcome read?
Answer: inactive

Question: With CCOC(=O)C(C)Oc1ccc(Oc2nc3ccc(Cl)cc3o2)cc1 (configuration not stated) as the compound, how does the outcome read?
Answer: inactive

Question: Which outcome does the source give for COC(=O)CSc1cc(N=c2sc(=O)n3n2CCCC3)c(F)cc1Cl here?
Answer: inactive

Question: With CCNc1nc(N)nc(Cl)n1 as the compound, how does the outcome read?
Answer: inactive

Read-out: not listed separately
Experiment: LTEA_HepaRG_LDH_cytotoxicity: Cytotoxicity Assessment in the Life Technologies and Expression Analysis (LTEA) Assay (AID 2283563);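 as to AC50: LDH activity released into spent culture medium as a marker of cell death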
Details: not given
In short: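 Human HepaRG hepatic cells are treated with test chemicals for 48 h at up to 100 uM in 0.5% DMSO. Cytotoxicity is scored from medium LDH against the vehicle control.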

Question: For CCCCCOC(=O)COc1cc(N2C(=O)C3=C(CCCC3)C2=O)c(F)cc1Cl, which outcome is on record?
Answer: inactive

Question: For CCSC(=O)N(CC(C)C)CC(C)C, which outcome is on record?
Answer: inactive

Question: For CCC(C)OC(=O)N1CCCCC1CCO (configuration not stated), which outcome is on record?
Answer: inactive

Question: Which outcome does the source give for CCCCCCC(C)OC(=O)COc1nc(F)c(Cl)c(N)c1Cl (configuration not stated) here?
Answer: inactive

Question: Which outcome does the source give for CCCN(CCC)c1c([N+](=O)[O-])cc(C(F)(F)F)c(N)c1[N+](=O)[O-] here?
Answer: inactive

Question: Which outcome does the source give for COC(=O)c1ccccc1C(=O)O here?
Answer: inactive

Question: Which outcome does the source give for O=C(O)C1(C(=O)Nc2ccc(Cl)cc2Cl)CC1 here?
Answer: inactive

Question: With CCCCOC(=O)C(C)Oc1ccc(Oc2ccc(C(F)(F)F)cn2)cc1 (configuration not stated) as the compound, how does the outcome read?
Answer: inactive

Question: With CCOC(=O)C(C)Oc1ccc(Oc2cnc3cc(Cl)ccc3n2)cc1 (configuration not stated) as the compound, how does the outcome read?
Answer: inactive

Question: With CCCOC(=O)NCCCN(C)C as the compound, how does the outcome read?
Answer: inactive

Question: Which outcome does the source give for CC(C)(C)[C@@H](O)[C@@H](Cc1ccc(Cl)cc1)n1cncn1 here?
Answer: inactive

Question: Which outcome does the source give for COc1c(Cl)ccc(Cl)c1C(=O)O here?
Answer: inactive

Question: With CCCN(CCC)C(=O)SCC as the compound, how does the outcome read?
Answer: inactive

Question: For CCCCOCCOCCOCc1cc2c(cc1CCC)OCO2, which outcome is on record?
Answer: inactive

Question: Which AC50 does the source give for S=C([S-])NCCNC(=S)[S-].[Mn+2] here?
Answer: 3.77 µM (active)

Question: With CCCOC(=O)c1ccc(C(=O)OCCC)nc1 as the compound, how does the outcome read?
Answer: inactive

Question: Which outcome does the source give for CCOC(=O)COc1cc(-n2ncc(C(F)(F)F)c(C)c2=O)c(F)cc1Cl here?
Answer: inactive

Question: With CCOC(=O)NCCOc1ccc(Oc2ccccc2)cc1 as the compound, how does the AC50 read?
Answer: 82.2 µM (active)

Question: Which outcome does the source give for COC(=O)c1ccc(I)cc1S(=O)(=O)NC(=O)Nc1nc(C)nc(OC)n1 here?
Answer: inactive

Question: For CCCCOC(=O)[C@@H](C)Oc1ccc(Oc2ccc(C(F)(F)F)cn2)cc1, which outcome is on record?
Answer: inactive

Question: For Cc1nn(C)c(Oc2ccccc2)c1C=NOCc1ccc(C(=O)OC(C)(C)C)cc1, which AC50 is on record?
Answer: 8.6 µM (active)

Question: For OB(O)O, which outcome is on record?
Answer: inactive

Question: With CCOC(=O)C(C)Oc1ccc(Oc2nc3ccc(Cl)cc3o2)cc1 (configuration not stated) as the compound, how does the outcome read?
Answer: inactive

Question: Which outcome does the source give for COC(=O)CSc1cc(N=c2sc(=O)n3n2CCCC3)c(F)cc1Cl here?
Answer: inactive

Question: For CCNc1nc(N)nc(Cl)n1, which outcome is on record?
Answer: inactive

Tested on: not listed separately
Experiment: TOX21_p53_BLA_p2_viability: Viability Assessment in the Tox21 HCT-116 p53 Agonism Beta-lactamase Assay, Phase 2 (AID 2283591);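 also: compound exposure lasted 16 h at 37 °C; actives lower the ATP signal meaning cytotoxicity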
Details: not given
In short: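 Cytotoxicity readout: CellTiter-Glo ATP luminescence, 30 min at room temperature, after the beta-lactamase read. Cells were HCT116 exposed 16 h at 37C to compounds pin-transferred at 217-fold dilution from DMSO stocks.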

Question: Which outcome does the source give for COc1nc(C)nc(NC(=O)NS(=O)(=O)c2ccccc2OCCCl)n1 here?
Answer: inactive

Question: For CCCCCCC(C)OC(=O)COc1nc(F)c(Cl)c(N)c1Cl (configuration not stated), which AC50 is on record?
Answer: 70.8 µM (active)

Question: Which AC50 does the source give for CCCN(CCC)c1c([N+](=O)[O-])cc(C(F)(F)F)c(N)c1[N+](=O)[O-] here?
Answer: 23.1 µM (active)

Question: With O=C(O)C1(C(=O)Nc2ccc(Cl)cc2Cl)CC1 as the compound, how does the outcome read?
Answer: inactive

Question: Which outcome does the source give for CCCCOC(=O)C(C)Oc1ccc(Oc2ccc(C(F)(F)F)cn2)cc1 (configuration not stated) here?
Answer: inactive

Question: With CCCOC(=O)NCCCN(C)C as the compound, how does the outcome read?
Answer: inactive

Question: With CC(C)(C)[C@@H](O)[C@@H](Cc1ccc(Cl)cc1)n1cncn1 as the compound, how does the outcome read?
Answer: inactive

Question: For CCCOC(=O)c1ccc(C(=O)OCCC)nc1, which outcome is on record?
Answer: inactive

Question: Which outcome does the source give for CCOC(=O)COc1cc(-n2ncc(C(F)(F)F)c(C)c2=O)c(F)cc1Cl here?
Answer: inactive

Question: For CCOC(=O)NCCOc1ccc(Oc2ccccc2)cc1, which outcome is on record?
Answer: inactive

Question: For COC(=O)c1ccc(I)cc1S(=O)(=O)NC(=O)Nc1nc(C)nc(OC)n1, which outcome is on record?
Answer: inactive

Question: Which outcome does the source give for CCCCOC(=O)[C@@H](C)Oc1ccc(Oc2ccc(C(F)(F)F)cn2)cc1 here?
Answer: inactive

Question: For Cc1nn(C)c(Oc2ccccc2)c1C=NOCc1ccc(C(=O)OC(C)(C)C)cc1, which outcome is on record?
Answer: inactive

Question: With OB(O)O as the compound, how does the outcome read?
Answer: inactive

Question: Which outcome does the source give for CCOC(=O)C(C)Oc1ccc(Oc2nc3ccc(Cl)cc3o2)cc1 (configuration not stated) here?
Answer: inactive

Question: For COC(=O)CSc1cc(N=c2sc(=O)n3n2CCCC3)c(F)cc1Cl, which outcome is on record?
Answer: inactive

Target: Cellular tumor antigen p53 (Homo sapiens) (UniProt P04637)
Experiment: TOX21_p53_BLA_p2_ratio: Tox21 HCT-116 p53 Agonism Beta-lactamase Assay, Ratio, Phase 2 (AID 2283592)
Details: not given
In short: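 An inducible beta-lactamase reporter in HCT116 cells signals p53 pathway activation. After 16 h chemical exposure at 37C, cells load CCF4-AM substrate for 2 h at room temperature; activity is the cleaved/uncleaved emission ratio relative to DMSO.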

Cellular tumor antigen p53 (Homo sapiens), sequence (P04637 whole entry, looked up): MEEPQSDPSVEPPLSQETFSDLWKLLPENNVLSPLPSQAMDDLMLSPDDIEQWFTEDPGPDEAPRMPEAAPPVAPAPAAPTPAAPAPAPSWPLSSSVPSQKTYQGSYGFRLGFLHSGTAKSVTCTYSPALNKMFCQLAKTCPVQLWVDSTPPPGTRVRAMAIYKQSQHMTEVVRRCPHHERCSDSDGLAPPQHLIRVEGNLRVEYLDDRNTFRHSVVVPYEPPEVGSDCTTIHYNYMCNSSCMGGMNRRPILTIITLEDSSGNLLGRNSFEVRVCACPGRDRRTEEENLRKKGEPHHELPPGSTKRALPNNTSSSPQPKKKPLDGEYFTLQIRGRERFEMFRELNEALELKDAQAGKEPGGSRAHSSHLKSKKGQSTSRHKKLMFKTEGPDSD

Question: Which outcome does the source give for COc1nc(C)nc(NC(=O)NS(=O)(=O)c2ccccc2OCCCl)n1 here?
Answer: inactive

Question: For CCC(C)OC(=O)N1CCCCC1CCO (configuration not stated), which outcome is on record?
Answer: inactive

Question: Which AC50 does the source give for CCCCCCC(C)OC(=O)COc1nc(F)c(Cl)c(N)c1Cl (configuration not stated) here?
Answer: 82.3 µM (active)

Question: Which AC50 does the source give for CCCN(CCC)c1c([N+](=O)[O-])cc(C(F)(F)F)c(N)c1[N+](=O)[O-] here?
Answer: 37.8 µM (active)

Question: With O=C(O)C1(C(=O)Nc2ccc(Cl)cc2Cl)CC1 as the compound, how does the AC50 read?
Answer: 18.6 µM (active)

Question: For CCCOC(=O)NCCCN(C)C, which outcome is on record?
Answer: inactive

Question: Which outcome does the source give for CC(C)(C)[C@@H](O)[C@@H](Cc1ccc(Cl)cc1)n1cncn1 here?
Answer: inactive

Question: With CCCN(CCC)C(=O)SCC as the compound, how does the outcome read?
Answer: inactive

Question: Which outcome does the source give for CCOC(=O)COc1cc(-n2ncc(C(F)(F)F)c(C)c2=O)c(F)cc1Cl here?
Answer: inactive

Question: Which AC50 does the source give for CCOC(=O)NCCOc1ccc(Oc2ccccc2)cc1 here?
Answer: 38.1 µM (active)

Question: For COC(=O)c1ccc(I)cc1S(=O)(=O)NC(=O)Nc1nc(C)nc(OC)n1, which outcome is on record?
Answer: inactive

Question: For Cc1nn(C)c(Oc2ccccc2)c1C=NOCc1ccc(C(=O)OC(C)(C)C)cc1, which AC50 is on record?
Answer: 0.0043 µM (active)

Question: Which outcome does the source give for OB(O)O here?
Answer: inactive

Question: For CCOC(=O)C(C)Oc1ccc(Oc2nc3ccc(Cl)cc3o2)cc1 (configuration not stated), which outcome is on record?
Answer: inactive

Question: Which outcome does the source give for COC(=O)CSc1cc(N=c2sc(=O)n3n2CCCC3)c(F)cc1Cl here?
Answer: inactive

Question: With CCNc1nc(N)nc(Cl)n1 as the compound, how does the outcome read?
Answer: inactive
